# Values joined by “and” are separate entries in the source; they are usually repeats but may differ in a detail not shown here. Identical values can stand only once. Records with an inconclusive call do not appear. Where a call stands in place of a potency, no number is given. A structure can be active in one record and inactive in another. Active and inactive are the calls of the source. Unless noted, calls follow the shape of the dose curve; as a rule, active = well fitted curve in the direction sought with a large enough effect in the repeat runs; inconclusive = weak or mixed curves; inactive = no such curve, though single readings can be large; an effect the other way counts as inactive or inconclusive.
# What was measured:
# [1] = biological target: Estrogen receptor beta (Homo sapiens) (UniProt Q92731); assay: qHTS assay to identify small molecule agonists of the estrogen receptor beta (ER-beta) signaling pathway (AID 1259377; active = well fitted activation curve with a large enough effect in the signal ratio in the repeat runs, not every such curve was filed as active; the % refers to the signal ratio)
# Method in brief: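 In HEK293T cells bearing a UAS-beta-lactamase reporter under ER-beta control, DMSO-delivered compounds were incubated for 16 hr at 37C. Activity was detected as fluorescence 2 hours after LiveBLAzer B/G FRET substrate addition.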
# [2] = biological target: Estrogen receptor beta (Homo sapiens) (UniProt Q92731); assay: qHTS assay to identify small molecule antagonists of the estrogen receptor beta (ER-beta) signaling pathway (AID 1259378; active = well fitted inhibition curve with a large enough effect in the signal ratio in the repeat runs, not every such curve was filed as active; the % refers to the signal ratio)
# Method in brief: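 ER-beta-UAS-bla HEK293T cells in 2% charcoal-stripped FBS medium treated with compound plus 1nM final 17-beta-estradiol for 16 hr at 37C. Beta-lactamase reporter read by FRET substrate fluorescence after 2 hours at room temperature.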
# [3] = qHTS assay to identify small molecule agonists of the androgen receptor (AR) signaling pathway in the presence of an antagonist - cell viability counter screen (AID 1259379);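 also: MDA-kb2 human breast cancer cells carrying an MMTV luciferase reporter; series mostly up to about 92 µM; nearly all actives have a fitted effect of over 25% in size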
# Method in brief: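 MDA-kb2 cells (MMTV-luciferase, AR/GR), 3,000/well, 5 h attachment, then 3.0 µM nilutamide (final) and compounds at 15 concentrations. Viability by CellTiter-Fluor fluorescence after 16 h at 37 °C, 0% CO2, in the reporter wells.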
# [4] = qHTS assay to identify small molecule antagonists of the estrogen receptor beta (ER-beta) signaling pathway - cell viability counter screen (AID 1259382); also: series mostly up to about 92 µM; nearly all actives have a fitted effect of over 55% in size
# Method in brief: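 ER-beta-UAS-bla HEK293T cells in 2% charcoal-stripped FBS medium, treated with compound plus 1 nM 17-beta-estradiol for 16 h at 37C. Viability read by CellTiter-Glo luminescence after 30 min at room temperature in the same wells.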
# [5] = biological target: Estrogen receptor (Homo sapiens) (UniProt P03372); assay: qHTS assay to identify small molecule agonists of the estrogen receptor alpha (ER-alpha) signaling pathway in the presence of an antagonist (AID 1259383; calls by dose curve; also: top concentration of the series differs between compounds; nearly all actives have a fitted effect of over 15% in size)
# Method in brief: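 VM7Luc4E2 cells express endogenous full-length ER-alpha with an ERE-luciferase reporter and were hormone-deprived for 5 days. Compounds at 15 concentrations were added with 10.0nM ICI-182,780 for 22hr at 37C. Luminescence was read with ONE-Glo.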
# [6] = qHTS assay to identify small molecule agonists or antagonists of the thyroid stimulating hormone receptor (TSHR) signaling pathway - wild type cell line counter screen (AID 1259384; calls by dose curve)
# Method in brief: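 Wild-type Hek293 cells, 800/well, 18 h at 37C, then compound with Ro20-1724 for 30 min RT. cAMP by HTRF (cAMP-d2/anti-cAMP cryptate), 1 h RT, fluorescence read. 15 concentrations, triplicates.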
# [7] = biological target: Thyrotropin receptor (Homo sapiens) (UniProt P16473); assay: qHTS assay to identify small molecule antagonists of the thyroid stimulating hormone receptor (TSHR) signaling pathway (AID 1259385; calls by dose curve; also: nearly all actives have a fitted effect of over 20% in size)
# Method in brief: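 TSHR-HEK293 cells (800/well) plated 18 h, then compounds with Ro20-1724 and TSH at 1.5 ng/mL final, 30 min at room temperature. cAMP quantified by HTRF (cAMP-d2/anti-cAMP-cryptate, 1 h); 15 concentrations in triplicate.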
# [8] = qHTS assay to identify small molecule agonists of the estrogen receptor alpha (ER-alpha) signaling pathway in the presence of an antagonist - cell viability counter screen (AID 1259386);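 also: series mostly up to about 92 µM; cells exposed to compounds for 22 h at 37 °C before the viability read; nearly all actives have a fitted effect of over 30% in size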
# Method in brief: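 Cell viability in VM7Luc4E2 cells (endogenous full-length ER-alpha) measured by CellTiter-Fluor fluorescence in the same wells as the luciferase screen. Cells pre-cultured 5 days in charcoal-stripped serum, then treated 22 h with compounds at 15 concentrations plus 10.0nM ICI-182,780.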
# [9] = biological target: Progesterone receptor (Homo sapiens) (UniProt P06401); assay: qHTS assay to identify small molecule agonists of the progesterone receptor (PR) signaling pathway (AID 1346784; calls by dose curve; also: nearly all actives have a fitted effect of over 30% in size)
# Method in brief: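 Using charcoal-stripped serum (2%) to limit endogenous steroids, PR-UAS-bla HEK 293T cells received compounds for 16 hr at 37C after 6 hr plating; beta-lactamase FRET fluorescence was recorded following 2 hr substrate loading at room temperature.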
# [10] = biological target: Progesterone receptor (Homo sapiens) (UniProt P06401); assay: qHTS assay to identify small molecule antagonists of the progesterone receptor (PR) signaling pathway (AID 1346795; active = well fitted inhibition curve with a large enough effect in the signal ratio in the repeat runs, not every such curve was filed as active; the % refers to the signal ratio; also: potency is read from the fitted curve at half-maximal effect)
# Method in brief: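 Inhibition of R5020-induced (1 nM final) beta-lactamase reporter signal in PR-UAS-bla HEK293T cells was scored by FRET fluorescence after overnight (16 hr) compound treatment.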
# [11] = qHTS assay to identify small molecule antagonists of the progesterone receptor (PR) signaling pathway - cell viability counter screen (AID 1346798); also: series mostly up to about 92 µM; nearly all actives have a fitted effect of over 50% in size
# Method in brief: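 ATP content as viability readout: CellTiter-Glo luminescence, 30 min room temperature, in PR-UAS-bla HEK293T cells after 16 hr compound/R5020 treatment at 37C and 5% CO2.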
# [12] = qHTS assay to identify small molecule agonists of the progesterone receptor (PR) signaling pathway - cell viability counter screen (AID 1346799; calls by dose curve; also: nearly all actives have a fitted effect of over 45% in size)
# Method in brief: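 Cytotoxicity in PR-bla HEK293T cells: 16 h compound, 37C; CellTiter-Glo added post-FRET read; luminescence after 30 min RT.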
# [13] = qHTS assay to identify small molecule antagonists of the TGF-beta/Smad signaling pathway - cell viability counter screen (AID 1346824); also: nearly all actives have a fitted effect of over 50% in size
# Method in brief: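 SBE-bla HEK 293T cells, incubated overnight, then compound plus 0.25 ng/mL TGF-beta1 (stock added) for 5 hr at 37 C. Viability was read in the same wells by CellTiter-Glo luminescence after 30 min at room temperature.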
# [14] = qHTS assay to identify small molecule agonists of the TGF-beta/Smad signaling pathway - cell viability counter screen (AID 1346829); also: top concentration of the series differs between compounds; nearly all actives have a fitted effect of over 45% in size
# Method in brief: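 Compound-treated SBE-bla HEK 293T cells (5 hr, 37 C) were assessed for viability with CellTiter-Glo in parallel with the reporter read.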
# [15] = biological target: Thyrotropin-releasing hormone receptor (Homo sapiens) (UniProt P34981); assay: qHTS assay to identify small molecule antagonists of the thyrotropin-releasing hormone receptor (TRHR) signaling pathway (AID 1346877; active = well fitted inhibition curve with a large enough effect in the repeat runs, not every such curve was filed as active; also: series mostly up to about 51 µM)
# Method in brief: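 TRHR-expressing HEK293 cells loaded with calcium dye for 2 h at 37 C; compounds pre-incubated 5 min at room temperature before TRH challenge at 1 nM final. Intracellular calcium fluorescence read kinetically for 3 min; 15 concentrations in triplicate.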
# [16] = biological target: Thyrotropin-releasing hormone receptor (Homo sapiens) (UniProt P34981); assay: qHTS assay to identify small molecule agonists of the thyrotropin-releasing hormone receptor (TRHR) signaling pathway (AID 1346891; calls by dose curve; also: series mostly up to about 58 µM)
# Method in brief: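 In 1536-format, 1500 TRHR-Hek293 cells per well grew 18 h, took up calcium dye for 2 h at 37 °C, received compound, and were read kinetically; 15-point titrations, triplicates.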
# [17] = qHTS assay to identify small molecule agonists of the estrogen receptor beta (ER-beta) signaling pathway - cell viability counter screen (AID 1259380); also: nearly all actives have a fitted effect of over 30% in size; also: potency is read from the fitted curve at half-maximal effect
# Method in brief: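 ER-beta-UAS-bla HEK293T cells in medium with 2% charcoal-stripped FBS, pre-incubated 6 hr, then treated 16 hr at 37C. Cytotoxicity read in the same wells by CellTiter-Glo luminescence after 30 min at room temperature.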
# [18] = qHTS assay to identify small molecule agonists of the TGF-beta/Smad signaling pathway (AID 1346859; active = well fitted activation curve with a large enough effect in the signal ratio in the repeat runs, not every such curve was filed as active; the % refers to the signal ratio; also: potency is read from the fitted curve at half-maximal effect; as to activation: series mostly up to about 77 µM)
# Method in brief: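 Stable Smad binding element-beta-lactamase HEK 293T cells; 5 hr compound exposure at 37 C under 5% CO2; 2 hr room-temperature substrate step; fluorescence excited at 405 nm, collected at 460 nm and 530 nm.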
# [19] = biological target: Androgen receptor (Homo sapiens) (UniProt P10275); assay: qHTS assay to identify small molecule agonists of the androgen receptor (AR) signaling pathway in the presence of an antagonist (AID 1259381; calls by dose curve; also: nearly all actives have a fitted effect of over 15% in size)
# Method in brief: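 MDA-kb2 cells carrying MMTV-luciferase (AR/GR responsive), 3,000 cells/well, co-treated with 3.0 uM nilutamide final. Compounds at 15 concentrations, 16 hr at 37C without CO2. Luciferase luminescence read after 30 min with ONE-Glo.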
# Estrogen receptor beta (Homo sapiens), sequence (Q92731 whole entry, looked up): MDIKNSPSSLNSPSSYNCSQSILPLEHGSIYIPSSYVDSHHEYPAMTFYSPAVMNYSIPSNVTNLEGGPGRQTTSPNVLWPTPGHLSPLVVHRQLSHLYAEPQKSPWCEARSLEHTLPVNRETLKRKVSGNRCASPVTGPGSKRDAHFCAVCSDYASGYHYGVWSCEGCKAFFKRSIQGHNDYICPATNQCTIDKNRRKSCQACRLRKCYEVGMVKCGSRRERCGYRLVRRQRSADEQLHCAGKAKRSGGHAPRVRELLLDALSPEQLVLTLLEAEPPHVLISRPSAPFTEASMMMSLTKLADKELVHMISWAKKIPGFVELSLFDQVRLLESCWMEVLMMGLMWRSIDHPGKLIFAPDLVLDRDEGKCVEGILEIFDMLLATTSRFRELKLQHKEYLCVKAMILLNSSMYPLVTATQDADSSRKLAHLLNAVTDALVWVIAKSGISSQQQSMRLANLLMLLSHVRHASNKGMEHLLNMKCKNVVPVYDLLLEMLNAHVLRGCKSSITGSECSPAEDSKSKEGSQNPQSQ
# Thyrotropin receptor (Homo sapiens), sequence (P16473 whole entry, looked up): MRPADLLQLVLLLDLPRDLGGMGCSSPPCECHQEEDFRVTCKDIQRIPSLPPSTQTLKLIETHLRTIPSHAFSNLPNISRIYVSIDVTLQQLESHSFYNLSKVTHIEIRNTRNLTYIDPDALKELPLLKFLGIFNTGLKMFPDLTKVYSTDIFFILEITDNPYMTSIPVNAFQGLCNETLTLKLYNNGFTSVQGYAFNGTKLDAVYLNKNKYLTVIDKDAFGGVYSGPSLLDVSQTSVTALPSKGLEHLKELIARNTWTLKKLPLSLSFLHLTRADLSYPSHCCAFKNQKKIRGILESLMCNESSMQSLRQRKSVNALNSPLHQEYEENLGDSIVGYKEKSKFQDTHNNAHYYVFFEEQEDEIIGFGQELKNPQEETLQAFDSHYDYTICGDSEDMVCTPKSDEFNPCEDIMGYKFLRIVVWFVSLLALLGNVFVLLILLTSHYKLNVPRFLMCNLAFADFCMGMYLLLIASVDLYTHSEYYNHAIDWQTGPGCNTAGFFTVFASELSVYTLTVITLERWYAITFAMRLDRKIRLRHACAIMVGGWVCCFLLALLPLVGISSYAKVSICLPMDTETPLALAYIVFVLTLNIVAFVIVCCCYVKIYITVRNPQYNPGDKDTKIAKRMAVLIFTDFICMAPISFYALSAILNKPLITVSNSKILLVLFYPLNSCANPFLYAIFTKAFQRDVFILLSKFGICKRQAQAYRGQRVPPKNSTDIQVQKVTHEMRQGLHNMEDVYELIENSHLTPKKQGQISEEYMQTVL
# Estrogen receptor (Homo sapiens), sequence (P03372 whole entry, looked up): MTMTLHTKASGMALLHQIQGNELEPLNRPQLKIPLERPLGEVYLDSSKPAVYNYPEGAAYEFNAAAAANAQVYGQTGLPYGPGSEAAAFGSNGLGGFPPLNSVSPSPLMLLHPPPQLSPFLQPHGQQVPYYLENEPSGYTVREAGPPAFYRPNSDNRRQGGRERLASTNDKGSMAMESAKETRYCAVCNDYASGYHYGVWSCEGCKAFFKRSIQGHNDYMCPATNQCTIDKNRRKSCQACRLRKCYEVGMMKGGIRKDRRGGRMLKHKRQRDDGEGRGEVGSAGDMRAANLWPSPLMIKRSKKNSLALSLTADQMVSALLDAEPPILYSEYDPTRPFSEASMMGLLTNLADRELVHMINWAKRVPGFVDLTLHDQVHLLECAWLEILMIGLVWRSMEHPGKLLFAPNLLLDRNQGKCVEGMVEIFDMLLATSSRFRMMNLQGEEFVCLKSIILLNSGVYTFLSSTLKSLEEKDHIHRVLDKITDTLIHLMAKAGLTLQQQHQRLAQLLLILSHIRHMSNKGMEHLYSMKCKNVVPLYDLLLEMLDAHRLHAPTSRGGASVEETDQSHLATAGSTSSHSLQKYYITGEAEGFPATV
# Progesterone receptor (Homo sapiens), sequence (P06401 whole entry, looked up): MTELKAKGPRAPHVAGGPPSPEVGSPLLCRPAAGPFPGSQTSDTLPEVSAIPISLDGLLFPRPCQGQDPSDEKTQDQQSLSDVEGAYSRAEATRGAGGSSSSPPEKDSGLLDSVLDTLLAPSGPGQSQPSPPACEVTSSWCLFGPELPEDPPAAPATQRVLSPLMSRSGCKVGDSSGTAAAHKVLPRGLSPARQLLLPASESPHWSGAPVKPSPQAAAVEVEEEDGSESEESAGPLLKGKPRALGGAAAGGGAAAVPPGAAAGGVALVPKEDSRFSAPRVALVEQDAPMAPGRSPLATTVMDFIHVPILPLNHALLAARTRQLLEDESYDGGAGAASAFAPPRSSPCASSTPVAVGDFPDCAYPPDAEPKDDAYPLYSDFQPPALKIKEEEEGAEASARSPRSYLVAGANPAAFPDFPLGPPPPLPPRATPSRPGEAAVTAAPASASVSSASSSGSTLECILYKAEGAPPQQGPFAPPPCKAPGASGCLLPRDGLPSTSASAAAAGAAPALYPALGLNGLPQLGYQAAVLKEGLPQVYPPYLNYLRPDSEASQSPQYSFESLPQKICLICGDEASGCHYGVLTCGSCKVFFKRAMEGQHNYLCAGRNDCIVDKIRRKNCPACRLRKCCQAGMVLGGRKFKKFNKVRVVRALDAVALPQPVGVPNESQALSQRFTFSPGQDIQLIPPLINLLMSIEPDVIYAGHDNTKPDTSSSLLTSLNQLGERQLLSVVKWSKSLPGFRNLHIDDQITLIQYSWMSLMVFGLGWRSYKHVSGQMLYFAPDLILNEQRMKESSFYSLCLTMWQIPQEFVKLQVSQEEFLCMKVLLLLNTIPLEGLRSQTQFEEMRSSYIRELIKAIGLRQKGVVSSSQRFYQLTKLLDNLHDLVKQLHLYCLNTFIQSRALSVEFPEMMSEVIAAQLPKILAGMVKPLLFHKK
# Thyrotropin-releasing hormone receptor (Homo sapiens), sequence (P34981 whole entry, looked up): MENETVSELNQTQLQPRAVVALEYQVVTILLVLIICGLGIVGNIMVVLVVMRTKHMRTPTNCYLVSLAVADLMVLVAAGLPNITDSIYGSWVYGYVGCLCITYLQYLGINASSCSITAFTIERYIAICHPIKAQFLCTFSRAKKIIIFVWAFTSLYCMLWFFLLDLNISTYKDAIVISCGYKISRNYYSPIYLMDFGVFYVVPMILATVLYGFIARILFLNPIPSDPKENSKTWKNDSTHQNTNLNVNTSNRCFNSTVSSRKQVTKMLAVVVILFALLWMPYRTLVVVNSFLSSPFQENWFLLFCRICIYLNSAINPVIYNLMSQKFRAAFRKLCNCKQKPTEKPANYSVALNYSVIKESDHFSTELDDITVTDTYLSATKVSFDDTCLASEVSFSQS
# Androgen receptor (Homo sapiens), sequence (P10275 whole entry, looked up): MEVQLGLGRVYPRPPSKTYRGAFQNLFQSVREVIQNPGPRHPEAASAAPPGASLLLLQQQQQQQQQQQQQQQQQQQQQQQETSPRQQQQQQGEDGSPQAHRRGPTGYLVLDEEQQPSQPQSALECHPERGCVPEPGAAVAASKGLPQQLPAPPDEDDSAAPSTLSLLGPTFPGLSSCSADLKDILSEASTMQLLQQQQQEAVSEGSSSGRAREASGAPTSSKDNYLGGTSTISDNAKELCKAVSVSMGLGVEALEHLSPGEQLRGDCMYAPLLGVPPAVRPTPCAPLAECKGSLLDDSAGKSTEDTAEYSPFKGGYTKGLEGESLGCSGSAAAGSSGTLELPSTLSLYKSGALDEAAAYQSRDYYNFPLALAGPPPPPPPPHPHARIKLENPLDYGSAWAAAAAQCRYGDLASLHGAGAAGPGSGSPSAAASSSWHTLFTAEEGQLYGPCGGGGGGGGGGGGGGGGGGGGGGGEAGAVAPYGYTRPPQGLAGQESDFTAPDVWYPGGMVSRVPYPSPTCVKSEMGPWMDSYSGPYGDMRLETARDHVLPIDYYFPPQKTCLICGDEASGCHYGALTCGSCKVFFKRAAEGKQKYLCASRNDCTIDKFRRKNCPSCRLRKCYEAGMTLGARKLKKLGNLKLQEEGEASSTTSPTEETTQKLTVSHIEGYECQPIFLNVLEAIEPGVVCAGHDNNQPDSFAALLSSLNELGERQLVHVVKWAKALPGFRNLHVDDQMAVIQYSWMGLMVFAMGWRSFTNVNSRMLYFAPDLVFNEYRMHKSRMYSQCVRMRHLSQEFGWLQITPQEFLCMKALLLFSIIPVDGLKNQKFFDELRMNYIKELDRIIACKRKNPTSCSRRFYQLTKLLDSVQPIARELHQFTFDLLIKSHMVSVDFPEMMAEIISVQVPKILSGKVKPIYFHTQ
Compound,Potency [1],Potency [2],Potency [3],Potency [4],Potency [5],Potency [6],Potency [7],Potency [8],Potency [9],Potency [10],Potency [11],Potency [12],Potency [13],Potency [14],Potency [15],outcome [16],Potency [17],Potency [18],outcome [19]
COc1c2ccoc2cc2oc(=O)ccc12,inactive,inactive,inactive,inactive,inactive,inactive,inactive,inactive,inactive,15.7 µM (active),inactive,inactive,inactive,inactive,inactive,inactive,–,–,–
Clc1cccc(Cl)c1NC1=NCCN1,–,–,inactive,inactive,–,inactive,inactive,inactive,inactive,inactive,inactive,–,inactive,inactive,–,–,inactive,inactive,–
CC(C)(C)NC[C@H](O)COc1nsnc1N1CCOCC1,–,–,inactive,inactive,–,–,–,inactive,inactive,inactive,inactive,inactive,–,inactive,–,–,–,inactive,–
O=C1CCCCCCCCCCC1,inactive,inactive,inactive,inactive,inactive,inactive,inactive,inactive,inactive,inactive,inactive,inactive,–,inactive,–,–,–,–,–
C1CCCNCC1,inactive,inactive,inactive,inactive,inactive,inactive,inactive,inactive,inactive,–,inactive,–,inactive,inactive,inactive,inactive,inactive,–,–
CC(=O)OC[C@H]1O[C@@](COC(C)=O)(O[C@H]2O[C@H](COC(C)=O)[C@@H](OC(C)=O)[C@H](OC(C)=O)[C@H]2OC(C)=O)[C@@H](OC(C)=O)[C@@H]1OC(C)=O,inactive,inactive,inactive,inactive,–,inactive,inactive,inactive,inactive,inactive,inactive,–,inactive,inactive,inactive,inactive,inactive,inactive,–
Nc1nc(N)c2nc(-c3ccccc3)c(N)nc2n1,–,–,inactive,inactive,inactive,inactive,inactive,inactive,–,–,inactive,inactive,inactive,inactive,inactive,inactive,69.4 µM (active) and inactive,22.1 µM (active) and 19 µM (active),inactive
C[n+]1ccn(CCO)c1,inactive,inactive,inactive,inactive,–,–,–,inactive,inactive,–,inactive,inactive,inactive,inactive,inactive,inactive,inactive,inactive,–
OC[C@H]1O[C@@H](Oc2ccc(O)cc2)[C@H](O)[C@@H](O)[C@@H]1O,–,–,inactive,inactive,inactive,inactive,inactive,inactive,inactive,inactive,inactive,–,inactive,inactive,inactive,inactive,inactive,inactive,–
NC(=O)NC(N)=O,inactive,inactive,inactive,inactive,inactive,inactive,inactive,inactive,inactive,inactive,inactive,–,inactive,inactive,inactive,inactive,inactive,–,–
